Only some compounds are listed: those with a hit (about 21% of all), similar ones and a draw of the others.
MRP resist rev – MRP-mediated drug resistance reversal. differential viability (reversal), % at 10 µM. H69AR cells + 2 uM doxorubicin, CellTiter-Glo, 72 h. AID 602. 85,000 compounds, 0.04% hits;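 active = viability drop by adding the cancer drug above about 55%, with treated viability meeting a 40% cutoff, limit read from the data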;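 note: larger differential means the compound sensitizes cells more to doxorubicin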
CYP2C9 inh – inhibitors of human CYP2C9. 96,000 compounds, 20% hits. P11712. AID 777. CYP2C9 Supersomes, luciferin-H conversion, luminescence. inhibition, % at 5 µM;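 active = blocking of liver enzyme CYP2C9 beyond about 50% at 5 µM, limit read from the data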
MRP1 act – activators of MRP-1. H69AR cells + doxorubicin, viability rescue, CellTiter-Glo. viability increase, % at 10 µM. 140,000 compounds, 0.61% hits;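 active = viability gain under doxorubicin at or above a set limit, the compound median plus 3 SD, cut at about 4.7% in these data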;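 note: MRP-1 overexpressing cells given doxorubicin 25 µM after compound pretreatment; 18-22 h compound pretreatment then 72 h with doxorubicin before readout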
CYP2C19 inhib – blocks human cytochrome P450 2C19. 96,000 compounds, 21% hits. CYP2C19 Supersomes, luciferin-H EGE luminescence, 30 min. inhibition, % at 5 µM. P33261;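 active = CYP2C19 inhibition above a set limit at 5 µM in the primary screen, cut at about 50% in these data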
Target sequence (P33261 whole entry, looked up): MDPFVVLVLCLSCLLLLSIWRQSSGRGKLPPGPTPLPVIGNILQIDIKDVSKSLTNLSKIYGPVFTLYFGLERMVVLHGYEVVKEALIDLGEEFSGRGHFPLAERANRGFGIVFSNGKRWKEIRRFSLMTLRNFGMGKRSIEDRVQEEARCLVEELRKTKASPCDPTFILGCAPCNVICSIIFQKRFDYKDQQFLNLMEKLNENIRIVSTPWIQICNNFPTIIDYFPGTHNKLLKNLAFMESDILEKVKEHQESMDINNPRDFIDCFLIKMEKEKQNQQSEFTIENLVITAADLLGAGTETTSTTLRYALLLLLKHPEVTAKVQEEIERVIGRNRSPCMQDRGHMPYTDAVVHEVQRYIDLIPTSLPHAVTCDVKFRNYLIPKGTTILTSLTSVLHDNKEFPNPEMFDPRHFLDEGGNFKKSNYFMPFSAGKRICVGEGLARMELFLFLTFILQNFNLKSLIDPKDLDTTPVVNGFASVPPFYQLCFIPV
CYP2C9 activ – CYP2C9 (human) activation | P11712 | recombinant CYP2C9, luciferin-H conversion, luminescence; hits give high values; factor 1 = untreated enzyme, 0 = blocked | activation factor at 5 µM | 96,000 compounds, 1.4% hits;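 active = activation factor of 2 or more for CYP2C9 at a 5 µM dose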
CYP2C19 act – activators of human cytochrome P450 2C19; recombinant CYP2C19, luciferin-H EGE luminescence; hits give high values; 0 = fully inhibited enzyme, 1 = untreated enzyme; activation factor at 5 µM; 96,000 tested, under 10 active; AID 1025;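 active = activation factor of at least 2 at 5 µM in the primary screen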
Of the large screens only hits and unclear results are named; the others gave an inactive call.

COc1cccc(Oc2cn[nH]c2-c2ccc(OC)cc2O)c1	CYP2C9 inh 100, CYP2C19 inhib 99
O=C(c1cc(-c2ccccn2)nc2c(Cl)cccc12)N1CCN(C(=O)C2CCCO2)CC1 (configuration not stated)	none
Cc1nc2sccc2c(=O)n1-c1cccc(Cl)c1	CYP2C19 inhib 70 (no result: MRP resist rev)
NC(=O)NOCc1ncc(C(F)(F)F)cc1Cl	none
O=C(/C(=N\Nc1ccccc1)Sc1nnnn1-c1ccccc1)c1ccccc1	none (no result: MRP resist rev, CYP2C9 inh, CYP2C19 inhib, CYP2C9 activ, CYP2C19 act)
COc1ccc(CCNC(=O)CN2C(=O)c3ccccc3S2(=O)=O)cc1	none (no result: MRP resist rev, CYP2C9 inh, CYP2C19 inhib, CYP2C9 activ, CYP2C19 act)
CCN(CC)c1ccc(C2C(C(=O)OC(C)C)C(=O)CC(C)(O)C2C(=O)OC(C)C)cc1 (configuration not stated)	none (no result: MRP resist rev)
O=C(CCCCCn1c(=O)[nH]c2ccccc2c1=O)N1CCN(Cc2ccc3c(c2)OCO3)CC1	CYP2C9 inh 80, CYP2C19 inhib 65
O=S(=O)(c1cccc(-c2nnc(SCc3nc4ccccc4s3)o2)c1)N1CCOCC1	CYP2C19 inhib 51
c1ccc(Oc2nc(Oc3ccccc3)nc(N3CCOCC3)n2)cc1	CYP2C19 inhib 59.5
Cn1c(=O)c2c(SCc3ccccn3)nc(CC(C)(C)C)nc2n(C)c1=O	CYP2C9 inh 82
Cc1ccc(-n2c(C)nc3c(cnn3-c3ccc(F)cc3)c2=O)cc1C	none
O=C(c1ccccc1)N1CCN(c2ccccc2F)CC1	CYP2C9 inh 66, CYP2C19 inhib 93
COc1cc(CCC(=O)OCc2nnc(-c3ccccc3)o2)cc(OC)c1OC	CYP2C9 inh 81.6, CYP2C19 inhib 63.6
Nc1nc(-c2ccccc2)cc(N2CCCCC2)n1	CYP2C19 inhib 51.1
CCc1ccc(Nc2nnc(SCc3cc(=O)n4ccsc4n3)s2)cc1	none
CC1CCCN(C(=O)C2CCN(CC3CC=CCC3)CC2)C1 (configuration not stated)	none
COc1ccccc1N1CCN(C(=O)c2ccc(Br)s2)CC1	CYP2C9 inh 88.6, CYP2C19 inhib 99.0
Cc1csc(NC(=O)CSc2ncn(-c3ccccc3)n2)n1	none
COc1ccc(CNC(=O)c2csc(Cc3ccccc3)n2)cc1	CYP2C9 inh 59.3, CYP2C19 inhib 87.5 (no result: MRP resist rev)
O=C(CCCSc1nnc(-c2cccs2)n1CC1CCCO1)c1ccccc1 (configuration not stated)	CYP2C9 inh 69, CYP2C19 inhib 73
c1ccc(COCCN2CCN(CCOCc3ccccc3)CC2)cc1	CYP2C19 inhib 57
Brc1cc2c(cc1Cn1c(-c3cncs3)nc3ccccc31)OCO2	none
CCCC(c1nnnn1Cc1ccc(OC)cc1)N1CCC(C(N)=O)CC1 (configuration not stated)	none
COCC(C)n1c(SCC(=O)NCCC2=CCCCC2)nc2ccccc2c1=O (configuration not stated)	CYP2C9 inh 87, CYP2C19 inhib 84 (no result: MRP resist rev)
CC1C/C(=N\NC(=O)c2ccc(NS(=O)(=O)c3ccc(Br)cc3)cc2)CC(C)(C)C1 (configuration not stated)	none (no result: MRP resist rev, CYP2C9 inh, CYP2C19 inhib, CYP2C9 activ, CYP2C19 act)
Cc1cc(C(F)(F)F)nn1CCCNC(=O)c1cnccn1	CYP2C19 inhib 50
CCn1nc(C(=O)N[C@@H](CCSC)c2nc3ccccc3[nH]2)c2ccccc2c1=O	CYP2C9 inh 96, CYP2C19 inhib 64
O=C(NCCCN1CCOCC1)c1ccc(CS(=O)(=O)Cc2ccc(Cl)cc2)o1	none (no result: MRP resist rev)
CCOc1cc(C2C(C#N)=C(N)OC(C)=C2C(C)=O)cc(Br)c1O (configuration not stated)	CYP2C9 inh 90
Cc1nn(-c2ccccc2)c(Cl)c1C1C(C#N)=C(N)OC2=C1C(=O)CCC2 (configuration not stated)	CYP2C9 inh 76.0, CYP2C19 inhib 90.9
O=C(Nc1ccc2snnc2c1)Nc1cccc2ccccc12	none
O=C(CSCC(=O)NC1CC1)Nc1ccc2ccccc2c1	none (no result: CYP2C9 inh, CYP2C19 inhib, CYP2C9 activ, CYP2C19 act)
O=S(=O)(NC1=NCCCCC1)c1ccc2ccccc2c1	none (no result: MRP resist rev, CYP2C9 inh, CYP2C19 inhib, CYP2C9 activ, CYP2C19 act)
Cc1ccc(C)c(NC(=O)CSc2nnc(-c3ccccc3)o2)c1	CYP2C19 inhib 56
C/C(CC1CC(COCCC(C)C)OC1=O)=N\NC(N)=S (configuration not stated)	none (no result: MRP resist rev)
O=P(O)(O)C(O)C(F)(F)C(F)(F)C(F)(F)C(F)F (configuration not stated)	none
O=C(OCCN1C(=O)c2ccccc2C1=O)c1cnccn1	none
Cc1sc2c(c1C)c(=O)nc1scc(C)n12	none (no result: CYP2C9 inh, MRP1 act, CYP2C19 inhib, CYP2C9 activ, CYP2C19 act)
COC(=O)c1ccccc1NC(=O)C(C)NS(=O)(=O)c1ccc(OC)cc1 (configuration not stated)	CYP2C19 inhib 57
Cc1c(C#N)c2ncn(Cc3ccccn3)c(=O)c2n1-c1ccccc1	none
COc1cc(Cl)c(S(=O)(=O)N2CC(C)OC(C)C2)cc1Cl (configuration not stated)	CYP2C19 inhib 84
CCOC(=O)CSc1nnc(CSc2nc3sc4c(c3c(=O)[nH]2)CCC4)n1C	none
CCOc1ccc(C(=S)N2CCCC2)cc1OC	none (no result: MRP resist rev, CYP2C9 inh, CYP2C19 inhib, CYP2C9 activ, CYP2C19 act)
N#Cc1cccc(NC(=O)CCn2ccnc2)c1	CYP2C9 inh 87.0, CYP2C19 inhib 95.4
CC1(C)CC(=O)C2=C(C1)N(c1ccccc1)C(N)=C(C#N)C2c1ccsc1 (configuration not stated)	CYP2C9 inh 75, CYP2C19 inhib 68
O=C(c1ccc2c(c1)OCCO2)N1CCN(Cc2ccccc2)CC1	CYP2C19 inhib 67
COc1cc2c(cc1NC(=O)c1cc(-c3ccncc3)nc3ccc(C)cc13)oc1ccccc12	CYP2C9 inh 87, CYP2C19 inhib 61 (no result: MRP resist rev)
COc1ccc(NC(=O)c2csc(Cc3ccccc3)n2)cc1	CYP2C9 inh 63.8, CYP2C19 inhib 50.1
CCOc1ccccc1NC(=O)CSc1nnc(-c2cnccn2)n1C	none (no result: MRP resist rev)
COc1cccc(-c2cnc(NCc3cc(Cl)ccc3O)n2C)c1	CYP2C9 inh 98, CYP2C19 inhib 99
COc1ccc(N(CC(=O)N/N=C/c2ccc(-c3ccc([N+](=O)[O-])cc3)o2)S(=O)(=O)c2ccc(C)cc2)cc1	none (no result: MRP resist rev, CYP2C9 inh, CYP2C19 inhib, CYP2C9 activ, CYP2C19 act)
CCOc1ccc(OCC)c(NC(=O)CCn2cccc2)c1	none
CC1CN(S(=O)(=O)c2cccc(C(=O)OC/C(O)=C(\C#N)c3nc4ccccc4[nH]3)c2)CC(C)O1 (configuration not stated)	none (no result: MRP resist rev, CYP2C9 inh, CYP2C19 inhib, CYP2C9 activ, CYP2C19 act)
COc1cccc2cc(C(=O)C3=C(O)C(=O)N(CCCN4CCOCC4)C3c3ccncc3)oc12 (configuration not stated)	none (no result: CYP2C9 inh, MRP1 act, CYP2C19 inhib, CYP2C9 activ, CYP2C19 act)
CN(C)S(=O)(=O)c1cccc(NC(=O)c2cc3ccccc3o2)c1	CYP2C9 inh 61.2 (no result: MRP resist rev)
O=C(Nc1nc2ccccc2s1)C1=NN(c2ccccc2)C(=O)CC1	none (no result: MRP resist rev, CYP2C9 inh, CYP2C19 inhib, CYP2C9 activ, CYP2C19 act)
Cc1cccc(C(=O)N2CCC(n3nnc4cc(F)ccc43)CC2)c1	CYP2C9 inh 82, CYP2C19 inhib 84
CCCCn1c(-c2ccccc2)nc2c(=O)n(C)c(=O)[nH]c21	CYP2C9 inh 66.7
COc1ccc(NC(=O)CN(c2cccc(F)c2)S(C)(=O)=O)cc1OC	none
CCC(CC)C(=O)c1c[nH]c(C(=O)NCC2CCCO2)c1 (configuration not stated)	none (no result: MRP resist rev)
Cc1c(Cl)cccc1-n1c(SCC(=O)N(C)Cc2ccccc2)nnc1-c1ccncc1	CYP2C9 inh 83.2, CYP2C19 inhib 89.9
CC(C)=N/N=C(\c1cccc([N+](=O)[O-])c1)C12CN3CN(CN(C3)C1)C2	none (no result: MRP resist rev, CYP2C9 inh, CYP2C19 inhib, CYP2C9 activ, CYP2C19 act)
Cc1ccc(C)c(S(=O)(=O)Nc2ccccc2C(=O)Nc2ccccc2N2CCOCC2)c1	CYP2C9 inh 97, CYP2C19 inhib 94 (no result: MRP resist rev)
CC(C)(C)C1CCc2onc(C(=O)Nc3ccc(F)cc3F)c2C1 (configuration not stated)	CYP2C19 inhib 63.0
O=S(=O)(NCc1ccccc1)c1ccc2c(c1)OCCO2	none (no result: MRP resist rev)
O=C(CSc1ncn(-c2ccccc2)n1)Nc1nc2ccccc2s1	CYP2C9 inh 65, CYP2C19 inhib 65

Screening data: PubChem BioAssay, several laboratories
